Assay outcomes (PubChem)
Shiga toxin inh – blocks Shiga toxin action in Vero cells; AID 2315; inhibition, % at 38.7 µM; 290,000 tested, 9.2% active; Vero cells, Shiga toxin protein synthesis inhibition reporter; in the data active = inhibition mostly above about 28%, no sharp cut-off; inactive = mostly below about 43%; also: 0% is about no effect
LASV entry inh – Lassa virus entry inhibition | 300,000 tested, 1.2% active | Lassa virus pseudotype entry inhibition, cell reporter | Potency, µM (series often up to 37.9 µM), inactives show at the highest dose activity change, negative = inhibition, usual class: inhibitors | AID 540256; calls by dose curve; tested in HEK293 cells; also: potency is read from the fitted curve at half-maximal effect; % is scaled to controls: 0 for no effect and ±100 for the full control effect; nearly all actives have a fitted effect of over 50% in size
Marburg entry inh – inhibitors of Marburg virus binding or cell entry; Potency, µM (highest dose often 37.8 µM), for the others: at the top dose activity change, negative = inhibition, hits mostly inhibitors; Marburg virus pseudotyped entry inhibition, cell reporter; 300,000 tested, 1.8% active; AID 540276; calls by dose curve; tested in HEK293 cells; also: potency is read from the fitted curve at half-maximal effect; % is scaled to controls: 0 for no effect and ±100 for the full control effect
CHX counter – affects cycloheximide protein synthesis inhibition readout, counter-screen; cell reporter, cycloheximide protein synthesis inhibition counterscreen; max response, %; 300,000 tested, 12% active; AID 2314; in the data active = max response mostly above about 13%, no sharp cut-off; inactive = mostly below about 14%; also: read at 38.3 µM for the half of the compounds with a filed dose; 0% is about no effect
Starred values were filed as active, the others as inactive; ? = inconclusive; · = no result shown; [ ] = dose if it differs, or a comment. Most compounds without a hit are left out; they make up all but 12% or so of the library.

SMILES | Shiga toxin inh | LASV entry inh | Marburg entry inh | CHX counter
Cc1cc(C)cc(NC(=O)CSc2nc(=O)[nH]c3c2CCC3)c1 | · | -2%[46.1 µM] | · | ·
CCCCOC(=O)C(C)Sc1n[nH]c(=O)[nH]c1=O (stereo unspecified) | -28 | -2% | -4% | -10
CC1CCCC/C1=N\NC(=S)Nc1cccnc1 (stereo unspecified) | 18 | 12% | 4%[46.1 µM] | 4
Cc1cc(C(=O)CSc2n[nH]c(N)n2)c(C)n1-c1ccccc1 | 50* | -34% | -5% | 37*
Cc1cc(C)n(-c2ccc(C(=O)Nc3cc(S(=O)(=O)N(C)C)ccc3Cl)cc2)n1 | -14 | ? | ? | -5
c1csc(-c2noc(CN3CCOCC3)n2)c1 | 41* | 9%[46.1 µM] | ? | 31*
O=C(NCCc1ccc(F)cc1)C(=O)NCC(c1ccc2c(c1)OCO2)N1CCOCC1 (stereo unspecified) | · | 19%[46.1 µM] | · | ·
O=C(Oc1cccc(NC(=O)c2cccs2)c1)c1cccc(S(=O)(=O)N2CCCC2)c1 | 38 | -2% | 30% | 14*
Cc1cc(C)c(S(=O)(=O)NCC2CCC(C(=O)NCc3ccccn3)CC2)c(C)c1 (stereo unspecified) | -11 | 4% | 1%[46.1 µM] | -3
Cc1ccc(C(=O)NC(C)c2ccc(-n3ccnc3)cc2)o1 (stereo unspecified) | · | 18% | -8%[46.1 µM] | ·
O=C(Oc1cccc(NC(=O)c2ccco2)c1)c1cccc(S(=O)(=O)N2CCCC2)c1 | 25 | 25% | 0% | 18*
COCC(=O)Nc1ccc(-c2cn3cccnc3n2)cc1 | 36 | 17% | 18% | 27*
O=C(c1ccco1)N1CCCN(Cc2nc(-c3ccc4c(c3)OCO4)no2)CC1 | 17 | -24% | -3%[46.1 µM] | 7
Cc1cc(C(=O)CSc2n[nH]c(N)n2)c(C)n1-c1cc(F)ccc1F | 98* | 0% | -20% | 29*
COc1ccc(NC(=O)Nc2cc(-c3cn4cccnc4n3)ccc2C)cc1 | · | -7%[46.1 µM] | ? | ·
Cc1cccc(OCC(=O)N(C)CCc2ccccn2)c1 | 24 | 0% | 6%[46.1 µM] | 8
CC(=O)c1cccc(OCc2cc(C(=O)N(C)CCc3ccccn3)no2)c1 | 37 | 14%[46.1 µM] | -1%[46.1 µM] | 15*
CC(C)(C)c1ccc(-c2nc(N)nc(N)n2)cc1 | 26 | · | · | 33*
Cc1cc(C(=O)CSc2n[nH]c(N)n2)c(C)n1C1CC1 | 12 | -1% | 18% | -4
Cc1c(NC(=S)NC(=O)c2cccc(Cl)c2)c(=O)n(-c2ccccc2)n1C | -4 | · | · | -1
Cc1ccc(C(=O)OCC(=O)NC(C)c2ccccc2)cc1C (stereo unspecified) | · | -8% | 12% | ·
Cc1cc(C(=O)CSc2n[nH]c(N)n2)c(C)n1-c1ccc(F)cc1 | 61* | -11% | ? | 40*
O=C(Nc1cccc(S(=O)(=O)N2CCOCC2)c1)c1cccc(S(=O)(=O)N2CCCC2)c1 | · | -20% | -16% | ·
CCOC(=O)c1sc2nc(NC(=O)C(C)(C)C)sc2c1C | 105.0* | · | · | 35.7*
C=CCn1c(C)cc(C(=O)CSc2n[nH]c(N)n2)c1C | 98 | 19% | ? | 28*
SMILES | Shiga toxin inh | LASV entry inh | Marburg entry inh | CHX counter
CCN1C(=O)CSC1=Nc1ccccc1Cl | -2 | 0% | 25% | -3
Cc1cc(C)n(-c2nc(C)c(C)c(=O)n2CC(=O)Nc2ccc([N+](=O)[O-])cc2)n1 | · | -23%[46.1 µM] | · | ·
COc1cccc(N=CC2=C(O)CCCC2=O)c1 | 31 | -12% | ? | 30*
Cc1cc(C(=O)CSc2nnc3ccccn23)c(C)n1-c1ccccc1 | -15 | 0.89µM* | 0.32µM* | 1
CN1CCN(Cc2nc(-c3cccs3)no2)CC1c1ccccc1 (stereo unspecified) | 10 | 0%[46.1 µM] | 4%[46.1 µM] | -2
O=C1CCCC(O)=C1C=Nc1cccc(C(F)(F)F)c1 | 3 | · | · | 9
C=CCN1C(=O)/C(=C/c2ccc(-c3ccc(F)cc3)o2)SC1=S | 5 | · | · | 5
Nc1nc(SCC(=O)c2ccc(F)cc2)n[nH]1 | -1 | 10%[46.1 µM] | 6%[46.1 µM] | 12
CCc1cc(C(=O)Nc2ncccc2O)sc1C | 55.2* | · | · | 36.5*
CCC(CC)C(=O)Nc1ccc(-c2cn3cccnc3n2)cc1 | 31* | 4%[46.1 µM] | ? | 14*
c1csc(-c2noc(CN3CCN4CCCC4C3)n2)c1 (stereo unspecified) | 47* | -1%[46.1 µM] | 10%[46.1 µM] | 21*
CC(=O)c1ccc(NC(=O)Nc2sc3nc4n(c(=O)c3c2C)CCC(C)CC4)cc1 (stereo unspecified) | · | · | -24%[46.1 µM] | ·
COc1cc(OC)cc(-c2nc3ccccc3s2)c1 | 72.1* | ? | ? | 46.1*
CC(C)Nc1nc(NC(C)C)nc(SCCOC(=O)Nc2ccc(Cl)cc2Cl)n1 | -6 | -18% | -12% | 21*
CCCn1c(SCC(=O)N2CCCC(C)C2)nnc1-c1ccccn1 (stereo unspecified) | -15 | · | · | -2
C=CCc1ccc(OCCn2nnc3ccccc32)c(OC)c1 | 52.8* | · | · | 50.0*
CCc1ccccc1N(C)C(=O)c1ccc2c(=O)n3c(nc2c1)CCCCC3 | · | -12%[46.1 µM] | -1%[46.1 µM] | ·
COC(=O)c1ccccc1NC(=O)c1ccc(F)cc1F | -7 | · | · | 10
CCC(CC)C(=O)Nc1cccc(-c2cn3cccnc3n2)c1 | · | 0%[46.1 µM] | · | ·
NS(=O)(=O)c1ccc(CNC(=O)c2cc(=O)c3ccccc3o2)cc1 | 7 | -6%[46.1 µM] | -7%[46.1 µM] | -12
Cc1ccc(-n2c(C)cc(C(=O)CSc3n[nH]c(N)n3)c2C)cc1 | 54 | ? | -7% | 10.0*
CCN1C(=Nc2ccc(Cl)cc2)SC/C1=C\C(=O)OC | 20 | 12% | -12% | 22*
Cc1cc(C)cc([C@H]2C[C@]34CN(Cc5ccccc5)[S+](=O)([O-])[C@@H]3C[C@@H]2O4)c1 | · | 5%[46.1 µM] | · | ·
Cc1ccc(-c2nc(C=Nc3ccccc3)c(O)o2)cc1 | 84.7* | · | · | 51.4*
Cn1c(NCc2ccco2)nc2ccccc21 | 15 | 2% | ? | 12*
SMILES | Shiga toxin inh | LASV entry inh | Marburg entry inh | CHX counter
CCc1cccc(NC(=O)C2CC2c2ccccc2)c1 (stereo unspecified) | · | -21% | 3% | 10
Cc1cccc(NC(=O)CSc2nnc(CNC(=O)c3ccc(S(=O)(=O)N(C)C)cc3)n2-c2cccc(C)c2)c1 | 6 | 14µM* | -36% | 1
COc1ccc(CN(C)C(=O)c2ccc3c(=O)n4c(nc3c2)CCC4)cc1 | 110* | · | · | 44*
CN(CCN1CCOCC1)Cc1nc(-c2cccs2)no1 | 15 | · | · | 3
COc1ccc(OS(=O)(=O)c2c(C)noc2C)cc1 | 7 | 16%[46.1 µM] | -2%[46.1 µM] | -1
c1ccc(COC2CCCN(Cc3nc(-c4cccs4)no3)C2)nc1 (stereo unspecified) | 18 | -19% | ? | 5
Cc1ccc(NC(=S)N/N=C2\CCCCC2C)cc1 (stereo unspecified) | 95* | -5% | ? | 44*
Nc1nc(SCC(=O)c2cc(F)ccc2F)n[nH]1 | -1 | 13%[46.1 µM] | 2%[46.1 µM] | 3
Cn1c(NCc2cccs2)nc2ccccc21 | 57* | 20% | ? | 33*
COc1cccc(N=CC2=C(O)CC(C)(C)CC2=O)c1 | 24 | 6% | ? | 13*
N#Cc1cnn2c3c(cnc12)C(=O)N1CCc2ccccc2C1C3 (stereo unspecified) | -4 | -1% | -7%[46.1 µM] | -4
COc1cc(C(=O)Nc2cccc(-c3cn4cccnc4n3)c2)cc(OC)c1OC | 14 | 2%[46.1 µM] | 0%[46.1 µM] | 3
CCn1c(NCc2cccs2)nc2ccccc21 | 26 | 6% | ? | 10
